Results taken from PubChem BioAssay (NCI).
Compounds without any hit were thinned out: in the full panel of roughly 83,000, 20% have a hit.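 Percent growth is the endpoint: 0 to 100 indicates growth inhibition (40 means 60% inhibition), 0 means no net growth, and negative values indicate cell death.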 Unmarked numbers belong to inactive results. Calls of active or inactive are those of the source. The calls were made as follows: active = growth percent below 10; inactive = the rest.

Assays:
Experiment in all cases: NCI-60 one-dose screen, 48 h (100 = growth as untreated, 0 = no growth, -100 = all killed)
Conditions in all cases: 10 µM unless noted
[1] = system: T-47D breast
[2] = system: BT-549 breast
[3] = system: MDA-MB-435 melanoma
[4] = system: SW-620 colon
[5] = system: MCF7 breast
[6] = system: HCT-116 colon
[7] = system: HCC-2998 colon
[8] = system: KM12 colon

SMILES | growth [1] | growth [2] | growth [3] | growth [4] | growth [5] | growth [6] | growth [7] | growth [8]
Cn1cc(-c2csc(-c3cn(CCNC(=O)OC(C)(C)C)c4ccc(F)cc34)n2)c2cccnc21 | 1.12% (active) | 65.4% | 77.6% | 88.4% | 47.3% | 82.6% | 93.5% | 52.7%
CC1(C)c2ccccc2C(=O)C1(Br)Cc1ccccc1 (stereo not given) | 60.6% | 105% | 61.3% | 36.6% | 81.3% | 54.9% | 78.4% | 90.9%
Cn1cc(-c2nc(-c3cn(C)c4ncccc34)cs2)c2ccccc21 | 42% | 48.3% | -18.6% (active) | 27% | 15.9% | 14.6% | 67.4% | 22.5%
C=C(C)[C@@H]1CC[C@]2(C(=O)OC)CC[C@]3(C)[C@H](CC[C@@H]4[C@@](C)(CC/C(N)=N/O)[C@H](C(=C)C)CC[C@]43C)[C@@H]12 | 91% | 97.8% | 101% | 97.4% | 88.3% | 89.8% | 96.3% | 99.1%
Cc1ccc(C)c2c1CCC2C(C)C (stereo not given) | 91.2% | 100% | 108% | 106% | 107% | 96% | 101% | 101%
COc1cc(/C=C/c2cc(/C=C/c3ccc(O)c(OC)c3)n(-c3ccc(Cl)cc3)c(=O)n2)ccc1O | 86% | 66.9% | 74.9% | 85.6% | 47.6% | 50.6% | 104% | 77%
CC1(C)NCCC[C@]2(C)[C@H]3CC[C@@H]4[C@H]5[C@H](C(=O)/C=C/c6ccccn6)CC[C@]5(CO)CC[C@@]4(C)[C@]3(C)CC[C@@H]12 | 30.7% | 64.6% | 57.3% | -51% (active) | 20.3% | -7.47% (active) | 47.9% | 25.5%
COc1ccc(OC)c(-c2c(C#N)c(-c3ccco3)nc3c2c(-c2ccccc2)nn3-c2ccccc2)c1 | 84% | 108% | 106% | 95.8% | 94.7% | 87.8% | 105% | 106%
C[C@@H](C(=O)O)c1ccc2c3cc(Cl)ccc3n(Cc3cc(=O)oc4ccc(Cl)cc34)c2c1 | 86.8% | 86.7% | 104% | 107% | 90.7% | 87.8% | 101% | 99%
Nc1c2c(nc3ccc(Br)cc13)CC(c1ccccc1)CC2=O (stereo not given) | 43.1% | 42.9% | -43.4% (active) | 26.1% | 21.1% | 31.9% | 62.9% | 24.7%
CC1(C)CC[C@]2(C(=O)NCCNCCN)CC[C@]3(C)C(=CC[C@@H]4[C@@]5(C)CCC(=O)C(C)(C)[C@@H]5CC[C@]43C)[C@@H]2C1 | -71.1% (active) | 83.5% | 61% | -78.4% (active) | -23.8% (active) | -54% (active) | 24.5% | 9.99% (active)
CCCCCCCCNc1cccc2c1C(=O)c1ccccc1C2=O | 94.5% | 101% | 105% | 93.5% | 102% | 103% | 107% | 103%
COC(=O)C(Cc1ccccc1)n1cc(COc2nc(Cl)nc(Nc3ccc(Cl)cc3)n2)nn1 (stereo not given) | 78.9% | 99.6% | 105% | 99.8% | 78.1% | 100% | 101% | 96.5%
NC1=C(C/C(N)=N\O)C(c2ccccc2Cl)c2c(ccc3ccccc23)O1 (stereo not given) | 84.8% | 89.3% | 3.52% (active) | 63.1% | 68.5% | 83.8% | 97.1% | 67.5%
COc1ccc2[nH]cc(-c3nc(-c4c[nH]c5ncccc45)cs3)c2c1 | 67.1% | 36.8% | 54% | 19% | 32.5% | 18.1% | 70.4% | 25.3%
CC[C@]12C=CCN3CC[C@@]4(c5cc([C@H]6CCC(=O)N6)c(OC)cc5N(C)[C@H]4[C@@](O)(C(=O)OC)[C@@H]1OC(C)=O)[C@@H]32 | 96.3% [2.5 µM] | 113% [2.5 µM] | 107% [2.5 µM] | 108% [2.5 µM] | 93.2% [2.5 µM] | 100% [2.5 µM] | 110% [2.5 µM] | 111% [2.5 µM]
NCCn1cc(-c2nc(-c3c[nH]c4ncccc34)cs2)c2cc(Br)ccc21 | 44.8% | 97.8% | 84.8% | 7.12% (active) | 30.7% | 66.6% | 100% | 65.2%
COC(=O)[C@]12CC[C@@H](C(=O)/C=C/c3cccnc3)[C@@H]1[C@H]1CC[C@@H]3[C@@]4(C)C/C(=C/c5cccnc5)C(=O)C(C)(C)[C@@H]4CC[C@@]3(C)[C@]1(C)CC2 | -43.6% (active) | -92.1% (active) | -69.7% (active) | -67.3% (active) | -54.2% (active) | -87.4% (active) | -55.5% (active) | -75% (active)
C=C(C)[C@@H]1CC[C@]2(C)[C@H](CC=C3[C@@H]4CC(C)(C)CC[C@]4(C(=O)OC)CC[C@]32C)[C@@]1(C)CC/C(N)=N/O | 6.99% (active) | 63.7% | 80.5% | 67.6% | 3.92% (active) | 18.5% | -53% (active) | 61%
N#C/C(=C\c1ccc(-c2cccc(C(F)(F)F)c2)o1)c1nc(-c2ccco2)cs1 | -17.6% (active) | 97% | 102% | 104% | 22.4% | 91.7% | 29.5% | 65.5%
COc1cccc2c1C(=O)c1c(O)c3c(c(O)c1C2=O)C[C@@](O)(C(=O)CO)C[C@@H]3OC1C[C@H](N)[C@H](O)[C@H](C)O1 (stereo not given in full) | -0.159% (active) | -56.5% (active) | -82.6% (active) | 1.37% (active) | 4.42% (active) | 3.07% (active) | -45.9% (active) | -14.2% (active)
COc1ccc(-c2nc3ncccn3c2-c2nc3ccc(Br)cc3[nH]2)cc1 | 77.8% | 90.4% | 68.1% | 93.9% | 96.7% | 83% | 97% | 84.5%
CC(C)(C)c1[nH]nc2c1C(c1cc3ccccc3[nH]c1=O)Nc1cc(C(=O)OCc3ccccc3)ccc1N2 (stereo not given) | 36.7% | 56.4% | 39.9% | 54.4% | 38.1% | 38.4% | 55.9% | 31%
COc1cc2c3c(c4c5ccccc5[nH]c4c2c(OC)c1OC)C(=O)N(O)C3=O | 19.5% | 46.2% | 56.1% | 49% | 20.4% | 16.8% | 55.3% | 53.7%
COc1ccc(-c2cc(=O)oc3ccc(Cl)cc23)cc1F | 50.5% | 18.9% | -21.1% (active) | 23.5% | 17.4% | 5.47% (active) | 19.6% | 11.2%
O=c1[nH]c(=S)[nH]c2nc[nH]c12 | 105% | 109% | 110% | 99.2% | 97.4% | 93.9% | 99.7% | 106%
COc1cccc(-c2nn(-c3ccccc3)cc2-c2ccnc(NCCCNS(=O)(=O)c3ccc(C(F)(F)F)cc3)c2)c1 | -2.76% (active) | 36.6% | 27.1% | 47.7% | 16.9% | 22.9% | 20% | 23.8%
COc1ccc(OCC(CO)N2CCN(c3ccccc3)CC2)cc1 (stereo not given) | 101% | 97.5% | 108% | 110% | 83.4% | 95.7% | 99.7% | 105%
COC(=O)[C@]12CC[C@@H](C)[C@H](C)[C@@H]1C1=CC[C@@H]3[C@@]4(C)CC(=O)[C@H](OC(=O)c5ccco5)[C@@]5(C)COC(=C45)C[C@@]3(C)[C@]1(C)CC2 | 1.72% (active) | 25.9% | 21.4% | 31.2% | 15.7% | 16.4% | 52.3% | 27.9%
COc1cc(/C=N/Nc2ncnc3c2c(C)nn3-c2ccc(F)cc2)ccc1O | 79.8% | 90.4% | 95.4% | 131% | 85.3% | 105% | 99.7% | 71.9%
